Legend:
Assay in all cases: PBM binding z-score (relative to random genomic background probes); higher = stronger binding; sequences stand for … in GC…GCGATTGACAGCGTAGAATGAAGG
[1] = test system: FXR:RXRa (NR concentration 270 nM, RXRa partner concentration 90 nM)
Outline: (§1)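 Random background probes are the reference for binding z-scores. These scores derive from regression-normalized fluorescence on custom Agilent 4×180K protein-binding microarrays incubated 1 h with ligand-free nuclear receptor dimers. Binding was detected with antibodies against each partner (one per run).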

[2] = test system: LXRa:RXRa (NR concentration 270 nM, RXRa partner concentration 90 nM)
Outline: as §1

[3] = test system: LXRa homodimer (NR concentration 270 nM)
Outline: as §1

[4] = test system: LXRb:RXRa (NR concentration 270 nM, RXRa partner concentration 90 nM)
Outline: as §1

[5] = test system: LXRb homodimer (NR concentration 270 nM)
Outline: as §1

[6] = test system: PPARa:RXRa (NR concentration 270 nM, RXRa partner concentration 90 nM)
Outline: as §1

[7] = test system: PPARg:RXRa (NR concentration 180 nM, RXRa partner concentration 90 nM)
Outline: as §1

[8] = test system: PPARg:RXRa 270nM:90nM, anti-RXR (NR concentration 270 nM, RXRa partner concentration 90 nM)
Outline: as §1

[9] = test system: PPARg:RXRa 30nM:10nM, anti-RXR (NR concentration 30 nM, RXRa partner concentration 10 nM)
Outline: as §1

[10] = test system: PPARg:RXRa 90nM:30nM, anti-RXR (NR concentration 90 nM, RXRa partner concentration 30 nM)
Outline: as §1

Sequence	PBM binding z-score [1]	PBM binding z-score [2]	PBM binding z-score [3]	PBM binding z-score [4]	PBM binding z-score [5]	PBM binding z-score [6]	PBM binding z-score [7]	PBM binding z-score [8]	PBM binding z-score [9]	PBM binding z-score [10]
CCTCGGAGGACAGAAGGTCTGAGCTGTCCGCTTT	-0.434	-0.47	-0.775	-1.15	-1.31	-0.68	-0.853	-0.655	-1.15	-1.14
TAGCCTAGGTCAGATCGGGCCTGTATACGCTATA	1.56	0.715	-0.411	0.501	-0.0997	1.49	0.482	0.395	-0.139	0.162
TCATAAAGGTAAAAGGTGAAAGTCGGTGTGGTAA	3.11	2.59	0.231	2.75	0.0475	5.08	6.24	6.25	6.38	6.73
CCAGACAGGTGAAAGATAACTCAGTCTGGTACGC	-0.034	0.0578	-0.199	-0.0465	-0.465	0.902	1.27	1.47	0.306	1
CAGCCTAGGTCAGTGCCAGTATAGGAGGAACGTT	0.914	0.456	-0.00279	0.349	-0.648	1.17	0.469	0.475	-0.196	0.0661
TTACCAAGGTGAGCTGAGGTCGCTGATCCAACTC	1.17	0.578	-0.612	0.416	-1.44	1.52	0.0966	1	-0.104	0.763
CATCCTAGGTCAGGGCCAGTATAGGAGGAACGTT	2.24	2.03	0.118	1.17	-0.0238	2.75	1.89	2.19	0.615	1.34
TCTAGGAGGCCAGAGGGTCACTCAAGAGGTACGG	1.5	0.891	-0.426	0.559	-1.15	2.65	1.87	3.02	2.76	2.99
GGAACGAGGGCAAAGTTGATAGCTTCTGTCGACG	1.24	0.709	-0.752	0.608	-0.484	3.85	6.78	6.83	5.74	7.17
CCTAGCAGGCCTGGGTCACTCAAGCATTTCGCTT	0.369	0.545	-0.474	0.861	-0.369	1.34	-0.336	0.314	-0.828	-0.485
CCTTACGGGTCACTGACAGGTTATACCATTTGGA	4.86	4.42	0.698	3.61	-0.46	5.07	4.22	4.39	1.45	3.05
TCAGACAGGTGAATGTAACTCAGGTACGCAGTCG	0.149	0.452	0.0267	0.271	-0.401	0.789	0.834	1.72	2.99	2.36
TCATATAGGTAATACAGGTGAGAGTCGGCATCTA	0.19	0.512	0.274	0.54	0.184	1.63	1.39	2.16	3.62	2.77
AGAATGAGGTTATTAAGAACAGGGAATTGCGGTC	1.53	1.45	0.11	1.22	0.0569	2.3	1.53	1.67	0.448	1.02
CGTGCAAGGTCATAGGAGGTCAGTGAAGACAGAT	7.84	7.38	4.92	6.31	1.2	5.98	6.01	6.37	2.92	5.01
GCTGCTAGGTCAGGTGGGTCAGCTAACGGGTACG	1.62	1.2	-0.394	0.981	-0.0608	2.34	1.65	1.61	-0.279	0.851
AACGAAAGGTCGAGGTGAGTATAGAGAAAGGGAA	4.3	3.7	-0.0292	2.86	0.0857	4.71	3.34	3.82	1.16	2.59
TCTAATTGGTCACGGAGGTCACACACGACGGGTA	3.62	4	2.74	3.75	1.6	4.35	4.51	5.01	4.41	5.06
CCCAGTTGGTCAGGAGGTCACACACCGGATATGA	3.51	3.58	1.99	3.58	0.535	4.21	3.56	3.79	1.07	3

Sequence	PBM binding z-score [1]	PBM binding z-score [2]	PBM binding z-score [3]	PBM binding z-score [4]	PBM binding z-score [5]	PBM binding z-score [6]	PBM binding z-score [7]	PBM binding z-score [8]	PBM binding z-score [9]	PBM binding z-score [10]
ATCGAAAGGTCGAGGTGCGTATAGAGAAAGGGAA	3.98	3.27	-0.147	2.47	0.277	4.37	2.48	3.13	1.09	2.17
GCTAGCAGGCCATTAGGGTCACTCAATGACGGGC	1.78	1.35	-0.158	1.47	-0.982	2.54	1.2	1.3	-0.267	0.446
CATACAGGGTCAGCTAGACCAGAGTAGGGACGGC	4.47	2.92	-0.0625	2.14	0.336	4.07	3.27	3.06	0.824	1.87
CCTGCTAGGTCAATGGTCAGCAAAAGCAGCTCGC	2.97	2.15	0.13	1.33	-0.077	3.32	4.8	5.15	2.5	4.66
CTACCAAGGTGAACAAAGTCGTTGATTACTATTC	0.425	0.395	-0.0192	0.749	-0.488	1.01	0.314	0.548	0.192	0.308
CCTGCCAGGTCAATGGTCAGCTAAAGCAGCTCGC	3.36	2.51	-0.047	1.96	-0.196	3.48	2.59	3.44	0.524	2.57
CAAACTAGGGCACGAAAGGTCAAAGTCGAATGAC	5.64	6.93	6.08	5.54	1.5	6.49	8.39	7.22	5.17	7.03
CCTACTGGGCCAAAAAGGTCAATGATGCCGATAA	2.77	3.48	1.68	3.86	-0.306	4.92	3.36	3.84	1.55	2.86
TCGAGCAGGTTAGTCGGGGCATTCAGCCAACATA	-0.0429	-0.284	-0.517	0.593	-0.865	0.572	-0.408	-0.00465	0.101	0.383
ACAGACAGGTGAGTGAAGGTAACTCATCTGGACG	0.0966	-0.0411	-0.402	-0.512	-0.306	-0.155	0.684	0.0954	0.12	-0.143
CGTCAAAGTTCTACTAAGGTAACGTAAAGCACGC	1.91	-0.151	-0.14	0.0598	-0.14	0.277	0.459	0.289	0.196	0.185
GTACCAAGGTGAATACGTCGTTGATGAGTAGGCG	0.119	-0.0604	-0.411	-0.17	-0.867	0.781	0.854	0.362	0.117	0.456
CTACCAAGGAGAACAAGGTCGTTGATTACTATTC	0.511	0.515	0.637	0.992	0.011	0.978	0.183	-0.0538	-0.107	-0.114
GATACAGGCTCAGCTAGAGGCCAGAGTATGGAAA	-0.845	-1.13	-0.652	-1.25	-1.62	-1.21	0.137	-0.746	-0.505	-0.667
CTACCAAGGTGAATAAGGTCGTTGATTACTATTC	1.18	1.3	0.402	1.58	-0.326	2.22	0.631	1.01	0.203	0.602
ATCTCTAGGTAAAGATGGTTCAGTGAATGCAAAT	-0.0028	0.987	0.171	0.3	0.169	0.594	0.37	0.607	0.44	0.679
CCGACTGGTGCAAAGGTTACCATACTCAGTACGA	0.595	1.59	0.244	1.89	-0.483	3.86	6.69	6.67	4.73	6.75
AGAACGAGGGCAAAGAGTTGATAGCACGGGTGGC	0.422	0.331	-0.368	-0.152	-0.712	1.78	1.8	2.07	0.549	1.55
CCTCGTAGGACAACAGGAGGTCAGAGCTGCCAGA	0.951	2.16	1.91	1.57	-0.267	1.99	0.534	0.644	-0.534	0.258

Source: the supplement of paper PMC6555819
